Data: PubChem BioAssay AID1776 (NMMLSC, 2009)
Hit rate of the full screen: of about 190,000 compounds, about 490 (0.26%) were called active. No stated cut-off is given here; in the data, active means fluorescence above about 89; inactive means the rest. The full list was thinned out, with actives kept by preference.

Assay: compound fluorescence on glutathione beads, profiling panel, artefact control, biophysical, 488/530 nm, flow cytometry (AID 1776);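 further: glutathione beads carrying GST-tagged Bcl family fusion proteins plus one bare bead set; values are compound well signal with DMSO vehicle wells as background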
Conditions: GSH beads flow cytometry, compound fluorescence 488/530 nm; at 10 µM; active compounds read high

Compound | fluorescence (KMESF)
COc1ccccc1N(C(=O)Cn1nnc2ccccc21)C(C(=O)NCc1ccco1)c1ccc(C)o1 (stereo not given) | 248 (active)
COCCNC(=O)C(c1ccc(C)o1)N(Cc1ccccc1)C(=O)Cn1nnc2ccccc21 (stereo not given) | 21 (inactive)
CN(C)c1ccnc2sc(C(=O)c3ccccc3)c(N)c12 | 7 (inactive)
CCOC(=O)C1=C(C)NC(C)=C(C(=O)OCC)C1c1ccccn1 | 252 (active)
O=C(COC(=O)CCCSc1nc2ccccc2[nH]1)Nc1ccc(Oc2ccccc2)cc1 | 11 (inactive)
CCO/C=C1\C(=O)N(c2ccc(OCC)cc2)C(=O)c2ccccc21 | 14 (inactive)
OCC(CO)(CO)NCc1ccc(-c2ccccc2)cc1 | 236 (active)
CCc1cccc(CC)c1NC(=O)COc1ccccc1C(=O)c1cc(C#N)c(=O)n(C2CCCCC2)c1 | 18 (inactive)
Cc1cccc(-n2cc(CN3CCN(C(=O)c4ncn[nH]4)CC3)c(-c3cccc(F)c3)n2)c1 | 12 (inactive)
O=C1/C(=C\c2ccsc2)NC(=S)N1c1ccccc1 | 11 (inactive)
CCOC(=O)C(NC(C)=O)C(=O)Nc1ccc(OC)cc1 (stereo not given) | 24 (inactive)
O=C(NCC1CCCCC1)c1cc(S(=O)(=O)N2CCCCC2)ccc1N1CCOCC1 | 10 (inactive)
CCOc1ccccc1/C=N/NC(=O)CNC(=O)COc1ccccc1 | 13 (inactive)
CCOC(=O)CSc1ccccn1 | 16 (inactive)
CCCCN(C(=O)/C=C/c1ccco1)c1c(N)n(CC(C)C)c(=O)[nH]c1=O | 9 (inactive)
CCOC(=O)C1CCN(c2ccc(C(=O)O)cc2[N+](=O)[O-])CC1 | 14 (inactive)
NC(=O)c1ccc(N2CCOCC2)nc1 | 10 (inactive)
O=C(O)Cc1ccc(-c2ccccc2)cc1 | 21 (inactive)
CCOC(=O)CNC(=O)CSc1nnnn1-c1cc(C)ccc1C | 33 (inactive)
O=S(=O)(Nc1ccccc1N1CCOCC1)c1ccc(Cl)s1 | 266 (active)
CN1CCC(OC(=O)COc2ccc(Cl)cc2Cl)CC1 | 13 (inactive)
OCCC#Cc1ccc(CN2CCN(Cc3ccsc3)C(CCO)C2)cc1 (stereo not given) | 10 (inactive)
COC(=O)Cc1c(O)ccn(Cc2cccc(C(F)(F)F)c2)c1=O | 11 (inactive)
CCOC(=O)CNc1nc(Cl)nc(Nc2ccccc2)n1 | 10 (inactive)
Cc1ccc(Cl)cc1NC(=O)C1CCN(S(C)(=O)=O)CC1 | 13 (inactive)

Compound | fluorescence (KMESF)
CNc1nc2c(C)cccn2c(=O)c1C=Nc1ccc(OC)cc1 | 19 (inactive)
CCN1C(=O)/C(=c2\s/c(=C3\Sc4ccccc4N3C)c(=O)n2C)N(C)C1=S | 15 (inactive)
CCN(Cc1ccccc1)C(=O)CN1C(=S)NC(C)(C)CC1C (stereo not given) | 20 (inactive)
CCOC(=O)Cc1csc(NC(NC(=O)OCC)(C(F)(F)F)C(F)(F)F)n1 | 269 (active)
CCCCN(C)CCNC(=O)CSCc1ccc(C)cc1 | 25 (inactive)
CC(C)(C)NC(=O)CN1CCC(NC(=O)C23CC4CC(CC(C4)C2)C3)CC1 | 20 (inactive)
O=C(CN1CCN(c2ccc(Cl)cc2)CC1)NCc1cccs1 | 18 (inactive)
Cc1cc(C)nc(Nc2cc([N+](=O)[O-])ccc2C)n1 | 10 (inactive)
CCOc1cc(C(=O)OCC(=O)Nc2cccc(C)c2)ccc1OCC(=O)N1CCOCC1 | 16 (inactive)
CCC(=O)N1CCC(C(N)=O)(N2CCCCC2)CC1 | 12 (inactive)
Cc1ccc(-c2cc(C(=O)N/N=C/C=C/c3ccccc3)n[nH]2)o1 | 7 (inactive)
CCN(c1ccccc1)S(=O)(=O)c1ccc(N)cc1 | 14 (inactive)
CC[C@H]1OC(=O)[C@H](C)[C@@H](O[C@H]2C[C@@](C)(OC)[C@@H](O)[C@H](C)O2)[C@H](C)[C@@H](O[C@@H]2O[C@H](C)C[C@H](N(C)C)[C@H]2O)[C@](C)(O)C[C@@H](C)[C@@H]2N[C@@H](COCCOC)O[C@H]([C@H]2C)[C@]1(C)O | 22 (inactive)
CCOC(=O)CSc1nccc(N(C)C)c1C#N | 281 (active)
Cc1nccc(-c2ccc(-n3c(C)ccc3C)cc2)n1 | 9 (inactive)
Cc1cc(NS(=O)(=O)c2ccc(NC(=S)NC(=O)c3ccc(F)cc3Cl)cc2)no1 | 12 (inactive)
COCCCNc1nc2c(-c3cccc(C(F)(F)F)c3)nnn2c2ccccc12 | 16 (inactive)
CCOc1ccc(NC(=O)NNC(=O)c2ccc(Cl)cc2Cl)cc1 | 21 (inactive)
Cc1c(Cl)cccc1NC(=O)CC1SC(=NCC2CCCO2)NC1=O (stereo not given) | 20 (inactive)
Cc1ccc(CC2S/C(=C(/C#N)C(=O)N3CCOCC3)N(c3ccccc3)C2=O)cc1 (stereo not given) | 25 (inactive)
COc1ccccc1-c1noc(CSc2nc(C)cc(=O)[nH]2)n1 | 20 (inactive)
Brc1ccc(CSc2ccc(-c3ccco3)nn2)cc1 | 11 (inactive)
Nc1nc(SCC(=O)NN(c2ccccc2)c2ccccc2)n[nH]1 | 7 (inactive)
CCCCNC(=O)CSc1nc2ccc(NC(=O)CSc3nnc(N)s3)cc2s1 | 17 (inactive)
CC1(C)CC(=O)C(N=Nc2ccc(S(=O)(=O)N3CCCCCC3)cc2)=C(O)C1 | 11 (inactive)

Compound | fluorescence (KMESF)
Cc1ccnc2nc(C(=O)Nc3nnc(-c4ccccc4)o3)nn12 | 14 (inactive)
O=C(c1cnn(-c2ccc(Cl)cc2)c1)c1ccccc1O | 11 (inactive)
Cc1cc([N+](=O)[O-])ccc1NC(=O)c1ccc(NC(=O)C(C)C)cc1 | 17 (inactive)
Cc1cccc(N2Cc3ccccc3C2=NC(=O)c2ccc(Cl)nc2)c1 | 8 (inactive)
CN(C)CC(C)(C)CNC(=O)c1cc(Br)cc(Br)c1O | 12 (inactive)
CCOC(=O)Cc1csc(NC(=O)C(C)(C)C)n1 | 28 (inactive)
CC/C(Cc1ccccc1)=N/NC(=O)CCn1nnc2ccccc21 | 12 (inactive)
CCCCC(NC(=O)c1cccc(Br)c1)C(=O)O (stereo not given) | 10 (inactive)
O=C1N/C(=C/c2cccs2)C(=O)N1Cc1ccc(F)cc1 | 18 (inactive)
CCOC(=O)CSc1nc2c(sc(=S)n2CCc2ccccc2)c(=O)n1Cc1ccco1 | 11 (inactive)
CCOC(=O)C1=C(C)NC(SC)=NC1c1ccccc1 (stereo not given) | 34 (inactive)
CC1(c2ccccc2Cl)NC(=O)N(CC(=O)NC(=O)NCc2ccco2)C1=O (stereo not given) | 27 (inactive)
CC(Oc1ccccc1)C(=O)NN1Cc2ccccc2C1=N (stereo not given) | 9 (inactive)
CCCCN1C(=O)/C(=C(/C#N)C(N)=O)c2ccccc21 | 16 (inactive)
CC(C)(C)c1ccc(NC(=O)COC(=O)CCc2nc3ccccc3c(=O)[nH]2)cc1 | 11 (inactive)
Cc1ccc(-n2cc3ccc([N+](=O)[O-])cc3n2)cc1 | 104 (active)
Cc1cc(=O)[nH]c(SCc2cc(Cl)ccc2OC(F)F)n1 | 270 (active)
O=c1c([N+](=O)[O-])cccn1Cc1ccc(F)cc1Cl | 14 (inactive)
CCOC(=O)C1(Cc2cccc(OC)c2)CCN(Cc2csc(C(C)=O)c2)CC1 | 17 (inactive)
Cc1ccc(CN2CCC(N3CCC(C(=O)NCC4CCCO4)CC3)CC2)o1 (stereo not given) | 22 (inactive)
CCc1ccc(CN2C(=O)c3ccccc3C2C(=O)NCC2CCCO2)cc1 (stereo not given) | 14 (inactive)
Cc1cc(C)nc(NNC2=CC(=O)CC(C)(C)C2)n1 | 16 (inactive)
C/C(=N\NC(=O)NC1CCCCC1)c1ccc(OC(F)F)cc1OC(F)F | 14 (inactive)
CCCCN1C(=S)NC[C@@H]1C(C)CC (stereo not given in full) | 20 (inactive)
CCOc1ccc(Br)cc1S(=O)(=O)N1CCC(C(=O)O)CC1 | 10 (inactive)

Compound | fluorescence (KMESF)
COc1cccc(OC)c1C(=O)NC(=S)NCc1ccco1 | 10 (inactive)
CCc1ccc2ncc(C(=O)c3ccccc3)c(N3CCOCC3)c2c1 | 15 (inactive)
O=C(CC1Nc2ccccc2NC1=O)Nc1ccccc1NC(=O)CC1Nc2ccccc2NC1=O (stereo not given) | 13 (inactive)
CC(C)CC(=O)NC(=S)Nc1ccc(F)cc1F | 10 (inactive)
COc1ccc(CN2C(=O)CC(Cc3ccc(C)cc3)C2=O)cc1OC (stereo not given) | 10 (inactive)
CCS(=O)(=O)c1ccc(C(=O)NC)c(Cl)c1Cl | 12 (inactive)
O=c1c2c(nc3n1CCCCC3)sc1c(O)cccc12 | 8 (inactive)
Cc1cccc2c(=O)n3c(nc12)CCCCC3 | 267 (active)
COCC(C)NC(=O)CSc1nc2nn(-c3ccccc3)c(=O)c-2c2n1CCCCC2 (stereo not given) | 25 (inactive)
O=C(CSc1ccc([N+](=O)[O-])cn1)Nc1ccc(N2CCOCC2)cc1 | 16 (inactive)
Cc1nc2ccccc2nc(=O)c1NNc1ccc([N+](=O)[O-])cc1 | 20 (inactive)
O=C(NCc1cccnc1)c1nc(-c2cccs2)no1 | 15 (inactive)
CCNC(=O)c1ccc(OCC(=O)Nc2ccc(F)cc2)c(OC)c1 | 14 (inactive)
COC(=O)C1=C(C)N(C)C(=S)NC1c1ccccc1 (stereo not given) | 13 (inactive)
CCOC(=O)Cc1csc(NC(=O)Nc2ccccc2)n1 | 13 (inactive)
COc1cc(OC)cc(-c2nc3ccccc3c(=O)n2NC(=O)c2cccnc2Cl)c1 | 10 (inactive)
Cc1ccc(C)c(-n2ccnc2SCC(N)=O)c1 | 20 (inactive)
NS(=O)(=O)c1ccc(NC(=S)NC(=O)c2cccc(Br)c2)cc1 | 19 (inactive)
O=c1[nH]c(-c2ccccc2)c(-c2ccccc2)[nH]1 | 20 (inactive)
COc1cc([C@H](Cc2ccccc2)NC(C)=O)oc(=O)c1 | 18 (inactive)
CC(C)C1C2=C(CC(C)(C)CC2=O)ON1c1ccccc1 (stereo not given) | 52 (inactive)
COc1ccc(NC(=O)Cn2c(=O)n(Cc3ccco3)c(=O)c3ccccc32)cc1 | 17 (inactive)
CCCCC(O)(CCCC)C(=O)NN(C(=O)CCl)c1ccccc1 | 9 (inactive)
CCc1nnc(NC(=O)c2nc3nccc(C)n3n2)s1 | 259 (active)
Cc1ccc(Cl)cc1NC(=O)COC(=O)CC(C)(C)C | 12 (inactive)
